Test results: ChEMBL document CHEMBL3988442, “University of Dundee, Small-Polar-MMV Screening Library” (2021)
Among all 48,000 compounds or so, about 13,000 (27%) showed an effect of 50% or more. The list shows a part of the results.

The molecules below were run on Wolbachia pipientis (assay: Anti-Wolbachia Cell-Based Screen). Conditions: 5 µM.
Assay type: functional
Design: scale not given: in the data most compounds retested in dose-response had high values

| Compound | Percent Effect [%] |
| --- | --- |
| C=C(C)COc1cccc(CNCCc2c[nH]cn2)c1 | -1.571 |
| COc1cc(OC)cc(N2CCC(NCc3cccs3)C2=O)c1 (stereo unspecified) | -13.31 |
| COc1ccncc1NC(=O)C1(c2ccc(F)cc2)CCC1 | -2.782 |
| CCC(CC)(CN)NC(C)c1ccccc1 (stereo unspecified) | 4.415 |
| CN1N=C(C(=O)N2CCN(c3ncccn3)CC2)CCC1=O | 16.67 |
| COc1cc(N2CCC3(CCN(Cc4cccnc4)C3=O)C2)ncn1 (stereo unspecified) | 116 |
| COc1ccc2c(c1)nc1n2[C@@H](CNCc2nccs2)COC1 | 4.423 |
| O=C(c1ccccn1)N1CCc2nc(-c3cnccn3)nc(O)c2C1 | -8.53 |
| Cc1nc(CN(C)S(=O)(=O)c2ccccc2Br)no1 | 4.725 |
| COCCN1CCC(CN(CC2CCCO2)C(=O)COC)CC1 (stereo unspecified) | -4.712 |
| O=C(c1cncs1)N1CCOCC(Cc2ccncn2)C1 (stereo unspecified) | 102.2 |
| CCn1cnnc1CNC(=O)NCC(c1cccs1)N1CCCC1 (stereo unspecified) | -4.375 |
| CCc1ncc(C(=O)N2CCCC2Cn2cccn2)s1 (stereo unspecified) | 101.3 |
| Cc1nc(C)c(C(=O)N2CCc3nnc(C4CCCCN4C)n3CC2)o1 (stereo unspecified) | 112.5 |
| CCOC(C)C(=O)Nc1ccc2c(ccn2CC)c1 (stereo unspecified) | -6.658 |
| Cc1ncsc1CCC(=O)N1CCN(CCn2cncn2)CC1 | -30.48 |
| Nc1ccnc(N2CCC(Cc3ccccc3Cl)(C(=O)O)CC2)n1 | 5.255 |
| CC(C)Cc1ncc2c(n1)CN(C(=O)Cn1c(=O)oc3ccccc31)C2 | -4.555 |
| Cc1csc2ncc(-c3ccnc(N4CCCC[C@@H]4CO)n3)c(=O)n12 | 6.094 |
| CC(C)(C)CNC1(Cc2cc(C(C)(C)O)on2)COC1 | -22.48 |
| CC(C)(C)C(Cn1cccn1)NC(=O)c1ccco1 (stereo unspecified) | 126.5 |
| NC(=O)c1c(NC(=O)CCCC(=O)O)sc2c1CCc1ccccc1-2 | 119.8 |
| Fc1cccc(-c2nc(CN3CCOC(Cn4cncn4)C3)co2)c1 (stereo unspecified) | -2.254 |
| CC(C)CCN1CC2(CCCN(C(=O)c3cscn3)C2)CCC1=O (stereo unspecified) | -17.51 |

| Compound | Percent Effect [%] |
| --- | --- |
| CN(C)C(C(=O)NCC1(O)CCCCC1)c1cccc(F)c1 (stereo unspecified) | 11.81 |
| CC(C)N[C@@H]1CC[C@@H]1NC(=O)c1ccccc1OC(F)(F)C(F)F | -9.491 |
| Cc1nc(C(C)C)ncc1C(=O)N1CCc2c(nc(N(C)C)[nH]c2=O)C1 | -2.755 |
| COc1ncnc(N(C)C)c1NC(=O)Cc1c[nH]c2ccc(F)cc12 | -15.56 |
| Cc1nnc(N2C[C@H](OCc3ccncc3)[C@H]3OCCC[C@H]32)s1.O=C(O)C(F)(F)F.O=C(O)C(F)(F)F | -4.606 |
| CC(C)OCc1ncn2c1CN(Cc1ccoc1)CCC2.O=C(O)C(F)(F)F | -8.556 |
| CNC(=O)c1ccc2c(OC)n(C)nc2c1 | 2.989 |
| CN(C)c1nc(N2CCCC2)nc2c1CCN(C(=O)c1ccco1)CC2.O=C(O)C(F)(F)F.O=C(O)C(F)(F)F | 15.95 |
| O=C(O)c1csc(S(=O)(=O)N2CCCc3cccc(OC(F)F)c32)c1 | -29.54 |
| CCn1cc(S(=O)(=O)N2CCN(S(=O)(=O)c3ccc(Br)s3)CC2)c(C)n1 | 110.7 |
| Cc1nc(CN2CCCC(Cn3cc(CCO)nn3)C2)c2ccccn12 (stereo unspecified) | -4.112 |
| COCC(=O)N1CC[C@@H](O)[C@@H]1Cc1ccccc1 | -9.68 |
| O=C(CN1CCN(c2ccc3nncn3n2)CC1)NC1CCCCC1 | 14.04 |
| CC(C)c1nnc(N2C[C@@H]3CC[C@H](C2)N(CC2CCC2)C3)s1 | 78.31 |
| CC(O)Cc1cn(CC2CCN(C3CCSCC3)CC2)nn1 (stereo unspecified) | -14.87 |
| Cn1cc(CN2CC[C@@H]3[C@@H](CCC(=O)N3CCc3ccccc3)C2)cn1 | -6.541 |
| O=C(O)C(F)(F)F.c1cnc(N2C[C@@H]3COC[C@]3(COCC3CCCC3)C2)nc1 | 99.14 |
| CCCC(O)CN1CCC(=O)N(CCOC)Cc2ccccc21 (stereo unspecified) | 121.9 |
| O=C(O)CCc1cn(C2CCN(c3ncccc3Cl)CC2)nn1 | -1.723 |
| CCN(CC)CC[C@H]1CN(C(=O)NC2CCCCC2)CC[C@H]1CC(=O)O | -0.6664 |
| CCCNC(=O)NCc1ccccc1NS(=O)(=O)c1ccccc1 | 1.164 |
| COCCN1CCC2(COCCN(C(=O)Cc3cccs3)C2)C1.O=C(O)C(F)(F)F (stereo unspecified) | 3.842 |
| Cc1cnc(CN2CCOC(CNc3cccnn3)C2)cn1 (stereo unspecified) | 0.4879 |
| CS(=O)(=O)c1snnc1C1CCN(Cc2cccnc2)CC1 | 133.5 |

| Compound | Percent Effect [%] |
| --- | --- |
| Cc1c(-c2c(-c3ccccc3)ncn2[C@H](CO)C(=O)O)cnn1C | -0.2965 |
| CCCc1nc(C)cc(N2CCC3(CCC(=O)N(CCCO)C3)CC2)n1 | 11.58 |
| Cc1ncc(CN(C)C(=O)Nc2cccc(N3CCNC3=O)c2)s1 | -6.99 |
| CCN(Cc1nc2c(cnn2C)c(=O)[nH]1)c1cccc(Cl)c1 | -0.7695 |
| Cc1nn(C(C)C)c(C)c1S(=O)(=O)Nc1ccc(C(=O)O)cc1 | -3.585 |
| CCNc1ccnc(NCC2CNCCO2)n1 (stereo unspecified) | -11.04 |
| CC(C)c1nc(CN(C)CC2CCN(CCO)CC2)no1 | -11.77 |
| CCCc1ccc(CN2CCN(C(=O)C(C)C)[C@@H]3CS(=O)(=O)C[C@@H]32)o1 | 2.422 |
| Cc1nnsc1CN1CCCC1c1nc(-c2ccccc2)no1 (stereo unspecified) | 16.39 |
| O=C(NCC1OCCc2cn(CC3CCOCC3)nc21)c1ccsc1.O=C(O)C(F)(F)F (stereo unspecified) | -9.912 |
| Cc1ccccc1N1CCN(C(=O)c2cnc(N(C)C)nc2C)C(C)C1 (stereo unspecified) | 26.11 |
| c1cc(N2CCCCC2)ccc1-c1noc(CN2CCOCC2)n1 | 101.7 |
| CCNC(=O)CN(CC)Cc1nc2c(F)cccc2n1CC | -0.387 |
| O=C(Cn1ccnc1)N1CCC(n2cc(-c3cccc(Cl)c3)nn2)CC1 | 2.937 |
| Nc1ncc(C(=O)N2CCC3(CCCO3)CC2)c(-c2ccccc2)n1 | -10.16 |
| OCCN1CCN(Cc2coc(-c3cccc(F)c3)n2)CC1 | 105.3 |
| CC(NC(=O)c1ccoc1)C(=O)N(C)Cc1ccc(O)cc1 (stereo unspecified) | -3.093 |
| O=C(O)C(F)(F)F.O=C(O)[C@]12CCCN(Cc3ccccc3)C[C@H]1CN(c1ncccn1)C2 | -10.65 |
| CCOc1ccc(-c2nc(CN(C)Cc3c(C)noc3C)cs2)cc1 | -23.12 |
| COCCNC(=O)c1cnc(C)nc1C | -12.85 |
| CN(C)S(=O)(=O)N1CCCC(c2cccc(Cc3ccc(Cl)cc3)n2)C1 (stereo unspecified) | 74.08 |
| CN(CCCC#N)C1CCCN(Cc2noc(C3CC3)n2)C1 (stereo unspecified) | -8.895 |
| CN1CCN(C(=O)[C@@H]2CN(C)C[C@]23COc2ccc(F)cc2C3=O)CC1 | 67.23 |
